From PubChem BioAssay
Only some compounds are listed: those with a hit (about 7.9% of all), similar ones and a draw of the others.
Hedgehog inh: Sonic Hedgehog pathway inhibition; Shh-LIGHT2 Gli-luciferase reporter, 30 h; inhibition, % (concentration not given with the values); 22,000 compounds, 2.1% hits; AID 2313;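 active = mean inhibition across valid replicates above about 65%, limit read from the data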;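 also: pathway switched on by Shh-conditioned medium diluted 1 in 25 in low serum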
NOMO-1 viab: STK33 inhibitor candidate reducing NOMO-1 cell viability | NOMO-1 AML viability, CellTiter-Glo luminescence, 72 h | inhibition, % (no concentration beside the values) | 37,000 compounds, 7.5% hits | AID 2330; in the data active = inhibition above about 80%
MITF inh: blocks MITF activity. TRPM1 promoter luciferase, luminescence, 24 h. inhibition, % (no concentration beside the values). 37,000 compounds, 0.28% hits. AID 2240; in the data active = inhibition above about 85%;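 also: human melanocyte line stably carrying TRPM1 promoter luciferase reporter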
* = called active by the depositor; ? = inconclusive; · = no result shown.

SMILES	Hedgehog inh	NOMO-1 viab	MITF inh
O=C(CN1C(=O)c2ccccc2S1(=O)=O)Nc1ccc(N2CCOCC2)cc1	·	1	4
CCC(C)[C@@H](CO[C@@H](Cc1ccccc1)C(=O)N[C@@H](CCS(C)(=O)=O)C(=O)OC(C)C)NC[C@@H](N)CS (stereo not given in full)	-76	55	-14
CS/C(N)=N/C(N)=Nc1ccc(Cl)cc1	5	34	10
COc1cc(O)c2c(=O)c(OC)c(-c3ccc(OC)c(OC)c3)oc2c1	-5	31	-15
C[C@@H]1CN([C@@H](C)CO)C(=O)c2cc(NS(=O)(=O)c3ccc(F)cc3)ccc2O[C@H]1CN(C)Cc1ccc(Cl)c(Cl)c1	·	?	24
CC(=O)N1CCN(c2ccc(OCC3CO[C@](Cn4ccnc4)(c4ccc(Cl)cc4Cl)O3)cc2)CC1 (stereo not given in full)	107*	107*	58
COC(=O)c1ccc(C)c(NC(=O)COc2ccccc2C)c1	·	18	-45
CCOc1ccc(C2(C)CC(C)(C)Nc3ccccc32)cc1 (stereo not given)	1	114*	5
C[C@@H]1CN([C@H](C)CO)C(=O)c2cc(NC(=O)Nc3ccc(C(F)(F)F)cc3)ccc2O[C@@H]1CN(C)Cc1ccc(C(F)(F)F)cc1	·	115*	36
Cc1ccc(-c2nnc3c4ccccc4c(C)nn23)cc1S(=O)(=O)NCc1cccnc1	·	53	-3
Cc1noc(C)c1S(=O)(=O)Nc1ccc2c(c1)C(=O)N([C@@H](C)CO)C[C@H](C)[C@@H](CN(C)Cc1ccc(C(=O)Nc3ccccc3N)cc1)O2	·	8	3
C[C@H]1CN([C@@H](C)CO)C(=O)Cc2cc(NC(=O)c3ccncc3)ccc2O[C@H]1CN(C)Cc1ccc(-c2ccccc2)cc1	24	89*	33
O=C(NCCc1c[nH]c2ccccc12)Nc1ccc(Cl)c(Cl)c1	·	27	-63
CCOC(=O)CCS(=O)(=O)c1nc(-c2ccccc2)cc(C(F)(F)F)n1	·	115*	61
COc1ccc2nc(Sc3c([N+](=O)[O-])nc(C)n3Cc3ccccc3)[nH]c2c1	·	102*	53
C[C@H]1CN([C@@H](C)CO)C(=O)Cc2cc(NS(=O)(=O)c3ccccc3)ccc2O[C@H]1CN(C)Cc1ccc(Oc2ccccc2)cc1	-33	70	27
COc1cccc(NC(=O)CSc2nc(N)c(-c3ccccc3)c(=O)[nH]2)c1	·	-12	-3
CNS(=O)(=O)c1cc(-c2nnc(Nc3cccc(O)c3)c3ccccc23)ccc1C	·	18	-1
C[C@H](CO)N1C[C@H](C)[C@@H](CN(C)Cc2ccc(C(=O)Nc3ccccc3N)cc2)Oc2c(NS(C)(=O)=O)cccc2C1=O	·	30	-20
Cc1ccc(S(=O)(=O)Nc2ccc3c(c2)C(=O)N([C@@H](C)CO)C[C@@H](C)[C@@H](CN(C)Cc2ccc(-c4ccccc4)cc2)O3)cc1	-33	101*	-6
C[C@@H]1CN([C@H](C)CO)C(=O)Cc2cc(NC(=O)Nc3ccc(C(F)(F)F)cc3)ccc2O[C@@H]1CN(C)C(=O)Nc1ccc2c(c1)OCO2	36	113*	6
C[C@@H]1CN([C@H](C)CO)C(=O)Cc2cc(NC(=O)Nc3ccc(F)cc3)ccc2O[C@@H]1CN(C)Cc1ccc(Oc2ccccc2)cc1	43	114*	9
CCN(CC)CC(O)Cn1c2c(c3ccccc31)CCCC2=O (stereo not given)	·	21	-27
CCOC(=O)c1c(NC(=S)NC(C)C2CCCO2)sc2c1CCCC2 (stereo not given)	·	36	-28
C[C@@H]1CN([C@H](C)CO)C(=O)c2cc(NC(=O)NC3CCCCC3)ccc2O[C@@H]1CN(C)Cc1ccc2c(c1)OCO2	-23	-12	-1
SMILES	Hedgehog inh	NOMO-1 viab	MITF inh
O=C(Nc1ccccc1)c1ccc(S(=O)(=O)c2cccc(S(=O)(=O)N3CCOCC3)c2)cc1	·	12	19
CCOc1ccc(Nc2nc3cc(C)ccc3cc2C)cc1	20	23	12
Cc1ccc(-c2nnc3c4ccccc4c(C)nn23)cc1S(N)(=O)=O	·	20	4
Cc1cc(C)c2nc(-c3ccccn3)cc(C(=O)NCc3ccc(S(N)(=O)=O)cc3)c2c1	·	113*	28
Cc1cc(C)c(S(=O)(=O)NCC(=O)Nc2ccc(F)c(Cl)c2)c(C)c1	·	74	9
O=C(O)[C@H]1O[C@@H](Oc2c(-c3ccccc3)cc(O)c(-c3ccccc3)c2O)[C@H](O)[C@@H](O)[C@@H]1O	-27	8	-23
Cc1ccc(-c2nnc(SCC(=O)Nc3ccccc3F)n2C)cc1	·	2	-39
Cc1c(O)cc(O)c2c1OC(c1ccccc1)CC2=O (stereo not given)	-8	2	-3
N#Cc1c(NC(=O)CSc2ncn[nH]2)sc2c1CCCCC2	·	39	104*
C[C@H](CO)N1C[C@H](C)[C@H](CN(C)C(=O)Nc2ccc(C(F)(F)F)cc2)Oc2ccc(NC(=O)Nc3ccc(C(F)(F)F)cc3)cc2C1=O	-18	74	-7
C[C@@H]1CN([C@@H](C)CO)C(=O)c2cccc(NC(=O)c3ccc(-c4nccs4)cc3)c2O[C@@H]1CN(C)Cc1ccc(C(=O)O)cc1	14	-19	-5
CCOc1c(CNCc2ccccn2)cccc1OC	·	0	-7
COc1ccc([N+](=O)[O-])cc1CNCCO	·	3	4
CCOc1ccc(CCC(=O)O)cc1	-5	4	1
